This is part of a sample that, as a whole, favours compounds with a hit. Of some 79,000 tested, about 15% had one in any assay. Values without a mark were called inactive. The source made the active and inactive calls. No stated cut-off is given here; in the data, active means growth inhibition above about 70%; inactive means the rest.
Assays:
[1] = NCI Yeast Anticancer Drug Screen. Data for the rad52 strain (AID 147);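 further: 0% = growth of vehicle-treated control cultures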; settings: S. cerevisiae rad52 mutant growth inhibition, hits give high values
Outline: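 Inhibition of yeast growth, referenced to vehicle controls, was the measured output for a strain with defective DNA damage repair.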

[2] = NCI Yeast Anticancer Drug Screen. Data for the wt1 strain (AID 149);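 further: 0% = growth of vehicle-treated wt1 cultures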; settings: S. cerevisiae wt1 strain (SPY 50644) growth inhibition, hits give high values
Outline: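 Measured: growth of wt1 yeast under compound versus vehicle treatment, reported as inhibition.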

[3] = NCI Yeast Anticancer Drug Screen. Data for the rad50EPP+ strain (AID 151);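 further: 0% = growth of vehicle-treated control cultures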; settings: S. cerevisiae rad50 mutant strain, hits give high values
Outline: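 Genetically defined yeast (rad50EPP+, DNA damage repair alteration) is grown with compound, and inhibition of growth is expressed relative to vehicle-treated controls.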

[4] = NCI Yeast Anticancer Drug Screen. Data for the rad50 strain (AID 155);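 further: 0% = growth of vehicle-only cultures of the same strain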; settings: S. cerevisiae rad50 strain growth inhibition, hits give high values
Outline: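 Growth of the mutant yeast was measured after compound exposure and referenced to vehicle-treated cultures.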

[5] = NCI Yeast Anticancer Drug Screen. Data for the mec2-1 strain (AID 157); settings: S. cerevisiae mec2-1 strain, hits give high values
Outline: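 Each compound was tested on mec2-1 yeast, a strain altered in DNA damage repair or cell cycle control. Growth inhibition is reported relative to vehicle.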

[6] = NCI Yeast Anticancer Drug Screen. Data for the sgs1 mgt1 strain (AID 161);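 further: 0% = growth of cultures given vehicle only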; settings: S. cerevisiae sgs1 mgt1 strain, hits give high values
Outline: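 Test agents were incubated with a DNA-repair-mutant yeast strain. Growth was then read and compared against vehicle-treated controls.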

[7] = NCI Yeast Anticancer Drug Screen. Data for the CLN2oe strain (AID 163);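 further: 0% = growth of vehicle-only control cultures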; settings: S. cerevisiae CLN2oe strain, hits give high values
Outline: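 First, the altered yeast strain was treated with each compound; second, its growth was measured; finally, inhibition was derived by comparison with vehicle controls.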

[8] = NCI Yeast Anticancer Drug Screen. Data for the cln2 rad14 strain (AID 165);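 further: 0% = growth equal to vehicle treated cultures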; settings: S. cerevisiae cln2 rad14 strain, hits give high values
Outline: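 Test compounds were added to cln2 rad14 yeast cultures; inhibition of growth was then determined by comparison with vehicle treatment.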

[9] = NCI Yeast Anticancer Drug Screen. Data for the bub3 strain (AID 167); settings: S. cerevisiae bub3 mutant strain, hits give high values
Outline: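 Whole-cell yeast assay. The mutant strain was incubated with compounds, and growth inhibition was determined by comparison with vehicle-treated cells.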

[10] = NCI Yeast Anticancer Drug Screen. Data for the wt2 strain (AID 169);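 further: 0% = growth of vehicle-treated yeast cultures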; settings: S. cerevisiae wt2 strain growth inhibition, hits give high values
Outline: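 The panel's yeast strains carry defined changes in DNA repair or cell cycle genes. Each strain is grown with compound, and growth loss is scored relative to vehicle.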

[11] = NCI Yeast Anticancer Drug Screen. Data for the mlh1 strain (AID 171);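 further: 0% = growth of vehicle-treated control cultures of the same strain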; settings: S. cerevisiae mlh1 strain growth inhibition, hits give high values
Outline: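 Inhibition values reflect reduced yeast growth in the presence of compound, referenced to vehicle controls, using a strain chosen for its alteration in DNA repair or cell cycle control.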

[12] = NCI Yeast Anticancer Drug Screen. Data for the mlh1 rad18 strain (AID 175); settings: S. cerevisiae mlh1 rad18 strain growth inhibition, hits give high values
Outline: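 Inhibition values reflect reduced growth of mutant yeast versus vehicle-treated controls following compound exposure; the mutations affect DNA damage repair.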

[13] = NCI Yeast Anticancer Drug Screen. Data for the rad18 strain (AID 177); settings: S. cerevisiae rad18 mutant growth inhibition, hits give high values
Outline: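 Steps: expose repair-mutant yeast to compound; measure growth; express as inhibition relative to vehicle control.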

[14] = NCI Yeast Anticancer Drug Screen. Data for the rad14 strain (AID 159);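 further: 0% = growth of vehicle-treated control cultures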; settings: S. cerevisiae rad14 strain growth inhibition, hits give high values
Outline: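 Here, inhibition of yeast growth was measured after compound exposure, using a strain with a genetic defect in DNA damage repair and vehicle-treated cultures as the reference.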

[15] = NCI Yeast Anticancer Drug Screen. Data for the sgs1 strain (AID 173);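 further: 0% = growth of vehicle-only control cultures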; settings: S. cerevisiae sgs1 mutant, hits give high values
Outline: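 Vehicle-treated cultures served as reference for growth inhibition of a yeast strain altered in DNA damage repair or cell cycle control after compound exposure.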

[16] = at 5.0 µM (retest, dose inferred, filed as 0.5)
[17] = at 50.0 µM (retest, dose inferred, filed as 5.0)

SMILES: O=C(C#Cc1ccccc1)Nc1ccccc1
- growth inhibition ([1]; at 1.2 µM): -14%
- growth inhibition ([1]; at 3.7 µM): -11%
- growth inhibition ([1]; at 11.0 µM): -7%
- growth inhibition ([1]; at 33.0 µM): 23%
- growth inhibition ([1]; at 100.0 µM): 97% (active)
- growth inhibition ([2]; at 1.2 µM): -1%
- growth inhibition ([2]; at 3.7 µM): -10%
- growth inhibition ([2]; at 11.0 µM): -6%
- growth inhibition ([2]; at 33.0 µM): 6%
- growth inhibition ([2]; at 100.0 µM): 95% (active)
- growth inhibition ([3]; at 1.2 µM): -4%
- growth inhibition ([3]; at 3.7 µM): 4%
- growth inhibition ([3]; at 11.0 µM): 37%
- growth inhibition ([3]; at 33.0 µM): 70% (active)
- growth inhibition ([3]; at 100.0 µM): 92% (active)
- growth inhibition ([4]; at 1.2 µM): -20%
- growth inhibition ([4]; at 3.7 µM): -25%
- growth inhibition [4, 16]: -147%
- growth inhibition ([4]; at 11.0 µM): -17%
- growth inhibition ([4]; at 33.0 µM): 52%
- growth inhibition [4, 17]: 20%
- growth inhibition ([4]; at 50.0 µM): 45.8%
- growth inhibition ([4]; at 100.0 µM): 97% (active)
- growth inhibition ([5]; at 1.2 µM): -9%
- growth inhibition ([5]; at 3.7 µM): -7%
- growth inhibition [5, 16]: -48%
- growth inhibition ([5]; at 11.0 µM): -8%
- growth inhibition ([5]; at 33.0 µM): -2%
- growth inhibition [5, 17]: -29%
- growth inhibition ([5]; at 50.0 µM): 33.6%
- growth inhibition ([5]; at 100.0 µM): 80% (active)
- growth inhibition [6, 16]: -57%
- growth inhibition [6, 17]: 67%
- growth inhibition ([6]; at 50.0 µM): 64.7%
- growth inhibition ([7]; at 1.2 µM): -10%
- growth inhibition ([7]; at 3.7 µM): -13%
- growth inhibition ([7]; at 11.0 µM): -14%
- growth inhibition ([7]; at 33.0 µM): -5%
- growth inhibition ([7]; at 100.0 µM): 94% (active)
- growth inhibition [8, 16]: -64%
- growth inhibition [8, 17]: -42%
- growth inhibition ([8]; at 50.0 µM): -13.2%
- growth inhibition ([9]; at 1.2 µM): -10%
- growth inhibition ([9]; at 3.7 µM): -7%
- growth inhibition [9, 16]: -74%
- growth inhibition ([9]; at 11.0 µM): -7%
- growth inhibition ([9]; at 33.0 µM): 24%
- growth inhibition [9, 17]: -6%
- growth inhibition ([9]; at 50.0 µM): 15.4%
- growth inhibition ([9]; at 100.0 µM): 97% (active)
- growth inhibition ([10]; at 1.2 µM): -9%
- growth inhibition ([10]; at 3.7 µM): -4%
- growth inhibition ([10]; at 11.0 µM): 19%
- growth inhibition ([10]; at 33.0 µM): 90% (active)
- growth inhibition ([10]; at 100.0 µM): 99% (active)
- growth inhibition ([11]; at 1.2 µM): -15%
- growth inhibition ([11]; at 3.7 µM): -12%
- growth inhibition ([11]; at 11.0 µM): -9%
- growth inhibition ([11]; at 33.0 µM): 72% (active)
- growth inhibition ([11]; at 100.0 µM): 98% (active)
- growth inhibition [12, 16]: -149%
- growth inhibition [12, 17]: -10%
- growth inhibition ([12]; at 50.0 µM): 38.9%
- growth inhibition ([13]; at 1.2 µM): -9%
- growth inhibition ([13]; at 3.7 µM): -12%
- growth inhibition ([13]; at 11.0 µM): -9%
- growth inhibition ([13]; at 33.0 µM): 8%
- growth inhibition ([13]; at 100.0 µM): 94% (active)

SMILES: O=C1CSC(c2ccccc2)N1c1ccc(-c2ccc(-n3c(-c4ccccc4)nc4ccccc4c3=O)cc2)cc1 (stereo unspecified)
- growth inhibition ([1]; at 1.2 µM): 0%
- growth inhibition ([1]; at 3.7 µM): 1%
- growth inhibition ([1]; at 11.0 µM): 3%
- growth inhibition ([1]; at 33.0 µM): 6%
- growth inhibition ([1]; at 100.0 µM): 38%
- growth inhibition ([2]; at 1.2 µM): -2%
- growth inhibition ([2]; at 3.7 µM): 0%
- growth inhibition ([2]; at 11.0 µM): -2%
- growth inhibition ([2]; at 33.0 µM): -19%
- growth inhibition ([2]; at 100.0 µM): -7%
- growth inhibition ([3]; at 1.2 µM): 3%
- growth inhibition ([3]; at 3.7 µM): 9%
- growth inhibition ([3]; at 11.0 µM): 15%
- growth inhibition ([3]; at 33.0 µM): 20%
- growth inhibition ([3]; at 100.0 µM): 24%
- growth inhibition ([4]; at 1.2 µM): 0%
- growth inhibition ([4]; at 3.7 µM): 1%
- growth inhibition [4, 16]: -2%
- growth inhibition ([4]; at 11.0 µM): 2%
- growth inhibition ([4]; at 33.0 µM): 13%
- growth inhibition [4, 17]: 44%
- growth inhibition ([4]; at 50.0 µM): 57.1%
- growth inhibition ([4]; at 100.0 µM): 43%
- growth inhibition ([5]; at 1.2 µM): 0%
- growth inhibition ([5]; at 3.7 µM): -1%
- growth inhibition [5, 16]: -1%
- growth inhibition ([5]; at 11.0 µM): 2%
- growth inhibition ([5]; at 33.0 µM): 4%
- growth inhibition [5, 17]: 27%
- growth inhibition ([5]; at 50.0 µM): 30.7%
- growth inhibition ([5]; at 100.0 µM): 40%
- growth inhibition ([14]; at 1.2 µM): 1%
- growth inhibition ([14]; at 3.7 µM): 7%
- growth inhibition ([14]; at 11.0 µM): 14%
- growth inhibition ([14]; at 33.0 µM): 36%
- growth inhibition ([14]; at 100.0 µM): 44%
- growth inhibition [6, 16]: 6%
- growth inhibition [6, 17]: 45%
- growth inhibition ([6]; at 50.0 µM): 91.1% (active)
- growth inhibition ([7]; at 1.2 µM): 5%
- growth inhibition ([7]; at 3.7 µM): 3%
- growth inhibition ([7]; at 11.0 µM): 6%
- growth inhibition ([7]; at 33.0 µM): 6%
- growth inhibition ([7]; at 100.0 µM): 10%
- growth inhibition [8, 16]: 40%
- growth inhibition [8, 17]: -1%
- growth inhibition ([8]; at 50.0 µM): 36%
- growth inhibition ([9]; at 1.2 µM): 2%
- growth inhibition ([9]; at 3.7 µM): 5%
- growth inhibition [9, 16]: 3%
- growth inhibition ([9]; at 11.0 µM): 12%
- growth inhibition ([9]; at 33.0 µM): 23%
- growth inhibition [9, 17]: 77% (active)
- growth inhibition ([9]; at 50.0 µM): 82.3% (active)
- growth inhibition ([9]; at 100.0 µM): 59%
- growth inhibition ([10]; at 1.2 µM): 0%
- growth inhibition ([10]; at 3.7 µM): -3%
- growth inhibition ([10]; at 11.0 µM): -2%
- growth inhibition ([10]; at 33.0 µM): 7%
- growth inhibition ([10]; at 100.0 µM): 28%
- growth inhibition ([15]; at 1.2 µM): 1%
- growth inhibition ([15]; at 3.7 µM): 1%
- growth inhibition ([15]; at 11.0 µM): 6%
- growth inhibition ([15]; at 33.0 µM): 23%
- growth inhibition ([15]; at 100.0 µM): 46%
- growth inhibition [12, 16]: -20%
- growth inhibition [12, 17]: 83% (active)
- growth inhibition ([12]; at 50.0 µM): 82.7% (active)
- growth inhibition ([13]; at 1.2 µM): -1%
- growth inhibition ([13]; at 3.7 µM): 2%
- growth inhibition ([13]; at 11.0 µM): 8%
- growth inhibition ([13]; at 33.0 µM): 15%
- growth inhibition ([13]; at 100.0 µM): 20%

From PubChem BioAssay (NCI)
